Outcome data for 29 compounds are collected here from PubChem BioAssay (EPA / NIEHS).

The source made the active and inactive calls. The calls were made as follows: active = hit-call score of the fitted dose curve at least 0.9, where 1 is the maximum; inactive = score below 0.9.

Nuclear factor NF-kappa-B p105 subunit (Homo sapiens), sequence (P19838 whole entry, looked up): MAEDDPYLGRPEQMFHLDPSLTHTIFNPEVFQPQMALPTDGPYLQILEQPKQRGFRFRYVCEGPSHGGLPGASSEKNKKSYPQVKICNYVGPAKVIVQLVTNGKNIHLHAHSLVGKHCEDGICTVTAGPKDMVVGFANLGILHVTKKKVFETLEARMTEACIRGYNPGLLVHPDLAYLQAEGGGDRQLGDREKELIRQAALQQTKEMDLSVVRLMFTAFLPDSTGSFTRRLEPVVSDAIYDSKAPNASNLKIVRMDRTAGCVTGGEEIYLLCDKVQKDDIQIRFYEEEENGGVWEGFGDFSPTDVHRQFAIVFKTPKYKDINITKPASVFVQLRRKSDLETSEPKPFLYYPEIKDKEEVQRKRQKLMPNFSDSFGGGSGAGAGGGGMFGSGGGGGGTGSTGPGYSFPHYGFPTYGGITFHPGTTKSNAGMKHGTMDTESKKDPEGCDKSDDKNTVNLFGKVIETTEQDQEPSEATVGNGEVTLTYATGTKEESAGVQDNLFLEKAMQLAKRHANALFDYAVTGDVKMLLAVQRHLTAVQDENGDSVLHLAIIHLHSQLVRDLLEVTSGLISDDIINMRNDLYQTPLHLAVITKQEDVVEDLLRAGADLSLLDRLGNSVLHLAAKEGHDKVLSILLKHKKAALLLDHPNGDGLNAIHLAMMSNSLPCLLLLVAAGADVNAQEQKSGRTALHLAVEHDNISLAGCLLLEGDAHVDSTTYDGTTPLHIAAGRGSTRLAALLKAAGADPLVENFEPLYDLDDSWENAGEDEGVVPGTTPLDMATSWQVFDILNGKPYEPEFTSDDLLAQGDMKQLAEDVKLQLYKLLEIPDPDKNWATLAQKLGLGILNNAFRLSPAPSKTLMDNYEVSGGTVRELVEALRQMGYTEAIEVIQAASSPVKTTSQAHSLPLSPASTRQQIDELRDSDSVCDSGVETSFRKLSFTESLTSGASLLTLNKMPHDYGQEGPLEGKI

Read-out in this experiment: Nuclear factor NF-kappa-B p105 subunit (Homo sapiens) (UniProt P19838)
The experiment in a line: LTEA_HepaRG_NFKB1: Life Technologies and Expression Analysis (LTEA) Assay for Nuclear Factor Kappa B Subunit 1 (NFKB1) using HepaRG (AID 2283521).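 Also: TaqMan qRT-PCR transcript normalised to ACTB GAPDH and POLR2A housekeeping genes.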 Particulars: mRNA level, 48 h; actives raise or lower the signal. As to the method:
LTEA_HepaRG is a cell based, multiplexed-readout assay that uses HepaRG, a human liver cell line, with measurements taken at 48 hours after chemical dosing on a 96-well plate.LTEA_HepaRG_NFKB1 is one of 102 assay component(s) measured in the LTEA HepaRG cell culture assay. It is a marker of Cell proliferation, survival, death.Data from the assay component LTEA_HepaRG_NFKB1 was analyzed into 1 endpoint. This assay endpoint, LTEA_HepaRG_NFKB1, was analyzed with bidirectional fitting relative to DMSO as the negative control and baseline of activity. Using a type of inducible reporter, measures of mRNA induction for gain or loss-of-signal activity can be used to understand regulation of transcription factor activity. To generalize the intended target to other relatable targets, this assay endpoint is annotated to the dna binding intended target family, where the subfamily is NF-kappa B.
A total of 1060 chemcials from the ToxCast library were tested in eight-point concentration-response experiments. Cell culture and cytotoxicity assays were conducted at Thermo Fisher Scientific's Custom Services facility (Madison, WI). A single lot of human HepaRG cells (Thermo Fisher Scientific, Frederick, MD) was used for the cell culture experiments. 96-well format collagen type I coated plates of human HepaRG cells were prepared using established methods. Briefly, cryopreserved HepaRG cells were thawed, plated at a density of approximately 100,000 cells/well in HepaRG Thaw, Plate, and General Purpose media (HPRG770, Thermo Fisher Scientific), and incubated for 48 hours. 0.5% DMSO was selected as vehicle control to balance the requisite need of DMSO in HepaRG cultures to maintain differentiation (for example, baseline metabolism, proportions of hepatocytes vs. cholangiocytes), while enabling further hepatic receptor pathway activation (for example, PXR and CAR) in response to chemical exposure. 48 hours after plating, the culture medium was replaced with HepaRG Serum-Free Incudtion Media. Cells were exposed to each test chemical in duplicate and maintained in CO2 incubators for another 48 hours. Chemical plates were thawed to room temperature and 200x concentrations of treatment groups were prepared. 8-point conentration-reponse curves were made with the highest exposure at 100 uM, followed by half-log dilutions, all in 0.5% DMSO. Each test plate contained variouse controls, induction positive controls (1mM phenobarbital), cytotoxicity positive controls ([…] aflatoxin B1), vehicle controls (0.5% DMSO), and total lysis controls (0.5% DMSO). Cell morphology images were taken using an Essen IncuCyte FLR automated microscope, with six 96-well plates imaged in about 24 minutes. Images were captured and exported and JPEG files. Spent culture media was transfered to black-well plates for the LDH assay, and remaining media was sorted at -80 C for later use. Cells were treated with RLT buffer and frozen until shipped for gene expression analysis. Total RNA was isolated from the cell suspension in 75 uL of Buffer RLT (Qiagen, Germantown, MD 20874) by Quintiles/Expression Analysis (Durham, NC) using a custom isolation procedure. Total RNA from each plate well was transferred to a preamplification plate. Fluidigm's 96.96 Dynamic ArrayTM (Fluidigm, Amsterdam, the Netherlands) technology was used for gene expression analyses by quantitative reverse transcription polymerase chain reaction (qRT-PCR, performed by Quintiles/Expression Analysis, Durham, NC)89. Standard TaqManTM Assays (Applied Biosystems/ThermoFisher Scientific, Foster City, CA) were used to assess the expression of 93 genes selected based on their selectivity and sensitivity to important hepatic receptors known to be modulated by environmental chemicals; importance in human hepatocyte functionality; and hepatotoxicity. […]
As to `O=[N+]([O-])c1ccccc1`, the compound was called inactive. In the case of `Cc1cccc(N)c1`, the result was inactive. For `CCC(C)(C)c1ccc(O)cc1`, the compound was called inactive. Consider `CN(C)C(=O)Cl`, for which the outcome was inactive.

For `O=P1(N(CCCl)CCCl)NCCCO1` (centres undefined), the result was inactive.

Consider `c1cc2c3c(cccc3c1)CC2`, for which the call was inactive.

Turning to `CCC1(c2ccccc2)C(=O)N=C(O)NC1=O` (centres undefined), the result was inactive. Under `CC(C)(C)OOC(C)(C)C` stands “inactive”. Take `O=P(Oc1ccccc1)(Oc1ccccc1)Oc1ccccc1`: the call was inactive.

Consider `CCN(CC)c1ccccc1`, for which the call was inactive. On to `Nc1cc2c3c(c1)C(c1ccccc1)=N[C@@H](NC(=O)c1cccnc1)C(=O)N3CC2`, for which the outcome was inactive. With `ClC1=C(Cl)C2(Cl)C3C(Cl)C(Cl)CC3C1(Cl)C2(Cl)Cl` (centres undefined), the compound was classed as inactive. With `CCOC(=O)c1ccccc1C(=O)OCC`, the outcome was inactive. Next, `CCCCN(CCCC)N=O`: “inactive”. With `CCCCCCCc1ccc(O)cc1`, the result was inactive. For `c1nc[nH]n1`, the call was inactive. On to `Cc1ccc(N)cc1N`, for which the compound was called inactive. Next, `Cc1ccc([N+](=O)[O-])cc1C`: “inactive”; `COCCOCCO`: “inactive”; `CCOc1ccc(C(C)(C)COCc2cccc(Oc3ccccc3)c2)cc1`: “inactive”.

Consider `CCOP(=S)(OCC)SCSCC`, for which the compound was classed as inactive. As to `ClC(Cl)c1ccccc1`, the compound was classed as inactive.

For the compound `CCNc1nc(Cl)nc(NC(C)(C)C)n1`, the result was inactive. Under `O=[N+]([O-])c1ccc(Cl)c(Cl)c1` stands “inactive”; under `c1ccc(OP(Oc2ccccc2)Oc2ccccc2)cc1`, “inactive”. Under `CCCCN(CCCC)SN(C)C(=O)Oc1cccc2c1OC(C)(C)C2` stands “inactive”; under `[N-]=[N+]=[N-]`, “inactive”. Next, `O=C(O)C1C(C(=O)O)C2(Cl)C(Cl)=C(Cl)C1(Cl)C2(Cl)Cl` (centres undefined): “inactive”. For the compound `CCOP(=S)(Oc1ccc([N+](=O)[O-])cc1)c1ccccc1` (centres undefined), the result was inactive.
